# Experimental data as given in article PMC4336329 (PLoS ONE, 2015).
# Hit rate of the full screen: of about 310,000 compounds, about 14,000 (4.5%) showed an effect of 50% or more. Effects have a minus sign here. This is one part of a sample in which strong results are shown more often than they occur.
# Molecular target: human ether-à-go-go-related gene (hERG) potassium channel (human, UniProt Q12809)
# Assay: primary screen, population patch clamp on CHO cells stably expressing hERG; higher = less effect of the substance
# 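Also: peak tail current of the secondary pulse compared with the same well before compound.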
# Chain of human ether-à-go-go-related gene (hERG) potassium channel (Q12809 whole entry, looked up): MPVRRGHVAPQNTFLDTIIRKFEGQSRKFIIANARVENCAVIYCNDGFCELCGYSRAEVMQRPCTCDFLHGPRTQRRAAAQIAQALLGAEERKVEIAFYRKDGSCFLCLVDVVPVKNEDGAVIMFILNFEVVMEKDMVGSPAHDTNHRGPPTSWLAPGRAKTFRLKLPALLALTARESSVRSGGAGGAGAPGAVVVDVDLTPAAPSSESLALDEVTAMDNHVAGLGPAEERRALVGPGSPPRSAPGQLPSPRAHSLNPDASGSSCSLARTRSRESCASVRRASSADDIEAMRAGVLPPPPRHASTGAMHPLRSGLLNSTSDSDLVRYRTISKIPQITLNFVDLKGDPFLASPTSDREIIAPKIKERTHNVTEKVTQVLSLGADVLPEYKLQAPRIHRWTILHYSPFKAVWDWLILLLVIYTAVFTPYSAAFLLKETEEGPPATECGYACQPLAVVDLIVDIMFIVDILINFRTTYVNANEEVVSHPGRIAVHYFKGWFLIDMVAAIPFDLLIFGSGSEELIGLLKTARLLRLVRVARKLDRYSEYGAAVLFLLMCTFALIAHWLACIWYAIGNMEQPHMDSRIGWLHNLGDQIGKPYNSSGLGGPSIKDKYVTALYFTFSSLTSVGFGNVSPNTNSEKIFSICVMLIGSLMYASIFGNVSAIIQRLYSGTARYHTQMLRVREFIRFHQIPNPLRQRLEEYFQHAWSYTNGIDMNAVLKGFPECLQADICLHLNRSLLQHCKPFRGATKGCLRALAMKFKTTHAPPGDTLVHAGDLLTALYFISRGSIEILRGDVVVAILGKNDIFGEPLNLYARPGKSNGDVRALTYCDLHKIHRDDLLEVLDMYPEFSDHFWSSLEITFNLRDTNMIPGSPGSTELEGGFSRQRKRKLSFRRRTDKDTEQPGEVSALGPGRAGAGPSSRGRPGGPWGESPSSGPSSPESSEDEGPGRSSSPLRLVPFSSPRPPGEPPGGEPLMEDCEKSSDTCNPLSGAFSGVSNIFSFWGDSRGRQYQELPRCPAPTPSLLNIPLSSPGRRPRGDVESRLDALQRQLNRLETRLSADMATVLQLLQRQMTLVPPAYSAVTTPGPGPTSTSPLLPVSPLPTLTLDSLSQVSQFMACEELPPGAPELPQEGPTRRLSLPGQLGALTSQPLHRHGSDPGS
row,SMILES,"hERG current change (%, negative = inhibition) at 10uM"
1,CCN(C(=O)CN1CCN(S(=O)(=O)c2ccccc2C(F)(F)F)CC1)c1c(N)n(Cc2ccccc2)c(=O)[nH]c1=O,13.6%
2,O=c1oc2ccccc2cc1-c1cn2cccnc2n1,1.91%
3,Cc1ccc(C(=O)N2CCN(c3ccc(NC(=S)NC(=O)Cc4ccccc4)cc3)CC2)cc1,-17.1%
4,COc1ccc(-n2c(SCC(=O)OC(C)C)nnc2-c2ccccn2)cc1,-14.4%
5,CSC(=NC#N)N1CCN(c2ccc([N+](=O)[O-])cc2)CC1,-77%
6,Cc1ccccc1-n1c(Cc2cccs2)n[nH]c1=S,14.3%
7,CCOC(=O)c1c(C)[nH]c(C(=O)CN2C(=O)NC3(CCCC3)C2=O)c1C,-1.87%
8,Cc1ccc(OC(=S)Nc2ccc(F)cc2)cc1,7.01%
9,O=C(CSc1ncnc2c1oc1ccccc12)NCc1ccco1,-12.4%
10,CC(C)Cn1c(N)c(C(=O)COC(=O)Cc2cccc(C(F)(F)F)c2)c(=O)n(C)c1=O,-54.5%
11,N#Cc1cc2c(N)c(C(=O)Nc3ccccc3)sc2nc1N,8.83%
12,CC(=O)Nc1ccc(NC(=O)C(C)Sc2n[nH]c(=O)n2Cc2ccccc2)cc1 (stereo not shown),16%
13,CCC(=O)c1ccc(OCC(O)CNC2CCCC2)cc1 (stereo not shown),2.52%
14,CCCCn1c2c(c(=N)c3ccccc31)CCC2.I,-50.3%
15,O=C(c1ccc2c(c1)OCO2)C1CCCN(Cc2cccc(C(F)(F)F)c2)C1 (stereo not shown),-20.5%
16,COc1cccc(CCNC(=O)c2ccc(OC)c(OC3CCN(C(C)C)CC3)c2)c1,-57.4%
17,NCCNc1ccc2nnnn2n1,38.7%
18,CCc1ccc(C(=O)CN(C#N)c2nc(C)cc(C)n2)cc1,-75.6%
19,COc1ccc2c(C(=O)c3ccc(C)cc3)n(CCC(N)=O)[n+]([O-])c2c1,-6.56%
20,COc1ccc(OC)c(-c2nn(-c3ccccc3)cc2C(=O)NCC2CCCO2)c1 (stereo not shown),2.13%
21,O=C(Nc1ncccc1O)c1ccc(Cl)c(S(=O)(=O)N2CCCCC2)c1,-16.1%
22,CC1CCCC(NC(=O)CCNC(=O)c2ccc(Br)cc2)C1C (stereo not shown),-0.231%
23,NC(=NC(=O)c1ccc(OCC(F)(F)F)nc1)c1ccc(Cl)cc1,17.9%
24,CC(OCC(O)CNCC1COc2ccccc2O1)c1ccc(Cl)cc1 (stereo not shown),-22.7%
25,O=C(NCc1n[nH]c(=S)n1-c1cccc(C(F)(F)F)c1)c1ccc(S(=O)(=O)N2CCCCC2)cc1,16.5%
26,O=C(OCCC1Oc2cccnc2NC1=O)c1ccc(F)cc1 (stereo not shown),12.6%
27,Cc1ccccc1NCC(=O)N/N=C\c1ccc2c(c1)OCO2,-0.637%
28,O=C(CCC1CCCC1)Nc1ccon1,12.2%

row,SMILES,"hERG current change (%, negative = inhibition) at 10uM"
1,Cc1ccc(-n2nnnc2SCC(=O)Nc2cccc(NC(=O)c3ccco3)c2)cc1C,-6.49%
2,Cc1c(CN(C)C(=O)/C=C/c2ccc([N+](=O)[O-])cc2)cnn1C,-69.6%
3,CCCCC(=O)NC(=S)Nc1nnn(CCC)n1,9.55%
4,COc1cccc(-c2cc(C(=O)NCCCn3ccnc3)c3ccccc3n2)c1,-71.8%
5,CC(=O)c1cccc(NC(=O)C2CCN(C(=O)c3ccccc3Cl)CC2)c1,-0.359%
6,COc1ccc(C(C)=O)cc1COC(=O)CNC(=O)c1cc(C)cc(C)c1,-11.7%
7,COCCC(=O)N1CCC(Oc2ccc(C(=O)N(C)C(C)c3ccon3)cc2)CC1 (stereo not shown),13.1%
8,COc1cc2c(cc1OC)C(c1cccs1)N(C(=S)NC(C)C)CC2 (stereo not shown),-40%
9,COc1ccc(NC(=O)N2CCC(n3nnc4cc(C)ccc43)CC2)cc1,-11.3%
10,Cc1cc(-c2cccs2)c2c(N)c(C(=O)c3ccc4c(c3)OCO4)sc2n1,5.2%
11,CC(=O)NC(=O)COC(=O)c1ccc2ncsc2c1,18.5%
12,O=C(CSc1ccccc1C(=O)NCc1ccccc1)NC1CCCCCCC1,-8.1%
13,CC(=O)Nc1ccc(C(=O)COC(=O)CCc2ccccc2)c(F)c1,-2.03%
14,CCOC(=O)C1CCCN(Cc2ccccc2Cl)C1 (stereo not shown),-3.88%
15,COc1cccc(CN2CCN(Cc3ccc4cccc(F)c4n3)CC2CCO)c1 (stereo not shown),-39.9%
16,C=CCn1c(SCC(=O)Nc2ccc(N3CCOCC3)cc2)nc2ccccc2c1=O,3.75%
17,CCCN1CNC(=S)N(c2cccc(C)c2)C1,17%
18,CCOc1cccc(N2CCN(CCNC(=O)Nc3ccc(C)cc3)CC2)c1C,-57%
19,Cc1cc(NC(=O)c2cc(-c3ccco3)on2)n(-c2ccccc2)n1,-0.313%
20,CCOC(=O)N1CCN(CC(O)COc2ccc(C)c(C)c2)CC1.Cl (stereo not shown),6.64%
21,CCC[C@H](CN[C@@H](CNC)[C@H](C)O)NCCc1ccc(OC)cc1,2.16%
22,CCOC(=O)C1CCN(c2ccc([N+](=O)[O-])cc2)CC1,-68.9%
23,CCn1c(COc2ccc(=O)n(-c3ccccc3)n2)nnc1SCc1ccc(OC)cc1,-67.7%
24,CC(NC(=O)C(C)N1CCN(Cc2ccccc2)CC1)c1ccc(F)cc1 (stereo not shown),5.35%
25,Cc1cc(C)cc(N(CC(=O)Nc2ccccc2-c2ccccc2)S(=O)(=O)c2ccccc2)c1,13.1%
26,Clc1ccc2nnnc(-c3ccccc3)c2c1,-9.98%
27,COc1ccc2nc(N(CCN(C)C)C(=O)c3ccc4c(c3)OCCO4)sc2c1.Cl,-35.3%
